Sampled rows, rich in hits. Any-hit rate of the full collection: about 6.6%.
HT1080NT lethal – qHTS for induction of synthetic lethality in tumor cells producing 2HG: qHTS for the HT-1080-NT fibrosarcoma cell line; 360,000 compounds, 1.6% hits; AID 686970, 2013; Potency, µM (doses to about 46.1 µM), without a hit: top-dose activity, negative = less viability, most hits filed as cytotoxic; HT-1080-NT fibrosarcoma viability, CellTiter-Glo ATP luminescence, 48 h;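 note: NT is the 2HG producing partner of a matched IDH1 knockdown line; 0% = DMSO-treated cells and -100% = media-only wells without cells; nearly all actives have a fitted effect of over 55% in size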
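Viability by CellTiter-Glo luminescence after 48 h compound exposure at 37C of HT-1080-NT cells (750/well, RPMI, 5% FBS). % activity scaled between DMSO wells and medium-only wells, then curve-fitted and categorized by curve class.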
HT1080 IDH1KD tx – qHTS for induction of synthetic lethality in tumor cells producing 2HG: qHTS for the HT-1080-IDH1KD cell line; HT-1080 IDH1 knockdown viability, ATP luminescence, 48 h; Potency, µM (top dose mostly 46.1 µM), inactives show top-dose activity, negative = toxicity, most hits filed as cytotoxic; AID 686971, 2013; 360,000 compounds, 2% hits;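 note: 0% = DMSO wells and -100% = cell-free medium wells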
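Luminescent ATP read-out (CellTiter-Glo, 10 min at room temperature) after 48 h compound exposure at 37 °C gave viability of IDH1-knockdown HT-1080 cells. Activity was normalised to DMSO and cell-free wells, then fitted as concentration-response curves.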
HepG2 tox – qHTS for Inhibitors of TGF-b: Cytotox Counterscreen. 410,000 compounds, 0.76% hits. Potency, µM (highest dose often 46.1 µM), for inactives: at the highest dose activity change, negative = cytotoxicity, hits mostly cytotoxic. HepG2 CAGA-GFP viability, ATP luminescence, 18 h
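CellTiter-Glo luminescence gave cytotoxicity after 18 hours at 37 degrees C. The cells were HepG2 CAGA-GFP in 1% FBS DMEM, stimulated with 500 pg/mL TGF-beta after compound addition. %Activity was normalised to no-cell wells (complete cell-killing) and DMSO (no toxicity), and curves were fitted and classified.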
KB-V1 MDR tox – qHTS assay for MDR1-selective chemotherapeutics: Primary screen using the drug-selected MDR subline cells KB-V1; 400,000 compounds, 3.4% hits; Potency, µM (doses to about 46.1 µM), hits mostly cytotoxic; KB-V1 MDR cells viability, CellTiter-Glo, 72 h; AID 1347076, 2019; note: % is set by controls: 0 for no effect and ±100 for the full control effect; nearly all actives have a fitted effect of over 60% in size
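Compound-treated KB-V1 multidrug-resistant cells, 72 h, 37 degrees C; viability by CellTiter-Glo. Fitted qHTS curves give the values.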
TGFb inhibitor – qHTS for Inhibitors of TGF-b | HepG2 CAGA-GFP TGF-b/SMAD3 reporter, GFP fluorescence, 18 h; TGF-beta stimulated, 500 pg/mL final | Potency, µM (series often up to 46.1 µM), without a hit: at the highest dose activity, negative = inhibition, most hits filed as inhibitors | 410,000 compounds, 1.2% hits; note: % is set by controls: 0 for no effect and ±100 for the full control effect; nearly all actives have a fitted effect of over 65% in size
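Per well, imaged GFP fluorescence of HEPG2 CAGA-GFP cells gives the signal; cells get compound, then TGF-beta (500 pg/mL final), 18 h at 37 degrees C; %Activity versus -TGF-beta and +DMSO controls.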
KB-3-1 tox – qHTS assay for MDR1-selective chemotherapeutics: Primary screen using the parental adenocarcinoma cell KB-3-1. KB-3-1 viability, CellTiter-Glo ATP luminescence, 72 h. 400,000 compounds, 1.4% hits. Potency, µM (doses to about 46.1 µM), most hits filed as cytotoxic; note: % is set by controls: 0 for no effect and ±100 for the full control effect; nearly all actives have a fitted effect of over 60% in size
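Multi-concentration cytotoxicity screen in KB-3-1 cells grown in DMEM lacking phenol red with 10% FBS. After 72 h at 37 °C with compound, ATP-dependent luminescence was recorded.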
Starred values were filed as active, the others as inactive; i = inactive; ? = inconclusive; · = no result given. Calls come from the whole dose curve; as a rule, active = well fitted curve in the direction sought with a large enough effect; inconclusive = small, poorly fitted or top-dose-only effect, or another doubt; inactive = no such curve, though single readings can be large; an effect the other way counts as inactive or inconclusive. Potency is the fitted concentration of half-maximal effect.

SMILES	HT1080NT lethal	HT1080 IDH1KD tx	HepG2 tox	KB-V1 MDR tox	TGFb inhibitor	KB-3-1 tox
CO/N=C/NC(=O)NOCc1ccc(Cl)cc1Cl	-8.1%	-11.8%	17.9%	i	1.9%	i
O=C(c1ccccc1)N1CCC(c2nc(-c3ccc(S(=O)(=O)N4CCOCC4)cc3)no2)CC1	-1.9%	-12.2%	-35.3%	?	-25.1%	i
Cc1cc(C(=O)CCl)c(C)n1-c1c(C)n(C)n(-c2ccccc2)c1=O	23.1µM*	?	-47.7%	?	?	?
N#Cc1ccc(NS(=O)(=O)c2ccc3c(c2)CCC(=O)N3)cc1	·	·	·	?	·	i
O=C(COc1ccc(F)cc1Br)Nc1ccccc1N1CCOCC1	-0.3%	-16.7%	-18.5%	8.2µM*	?	i
CCCN(CCC)C(=O)CSc1nc2n[nH]c(C)c2c(=N)n1-c1ccc(OC)cc1	-18.0%	-22.7%	-3.3%	?	-9.1%	?
O=C(COC(=O)CNC(=O)C1CCCCC1)NC1CCCC1	·	·	4.0%	?	9.8%	?
C=CC(C)(C)c1[nH]cnc1/C=C1\NC(=O)C(C(C)C)NC1=O (stereo not given)	?	-29.5%	-0.7%	i	2.8%	5.8µM*
Fc1ccccc1-n1ncc2c1ncn1nc(Cc3ccccc3)nc21	·	·	-2.8%	·	·	·
O=C(CN1CCC(n2nnc3cc(F)ccc32)CC1)NCc1ccco1	18.2%	10.0%	14.3%	i	5.1%	i
Cc1ccc(Nc2nc(C)c(NC(=O)c3ccc(C)cc3)c(Nc3ccc(C)cc3)n2)cc1	·	·	-17.7%	i	14.1µM*	?
C(=NNc1ccc2ccccc2n1)c1ccccn1	18.4µM*	7.31µM*	-36.7%	i	?	i
COc1ccc(CN(C(=O)c2nsc(Cl)c2Cl)C(C(=O)NC2CCCC2)c2ccc(C)cc2)cc1 (stereo not given)	-27.2%	?	12.6%	?	?	?
O=C(CN(c1cccc(C(F)(F)F)c1)S(=O)(=O)c1ccccc1)Nc1cccc(Cl)c1	·	·	-51.7%	?	?	i
Cc1cccc(C)c1NC(=O)c1nc(S(=O)(=O)Cc2ccccc2)ncc1Cl	16.4µM*	8.2µM*	-177.9%	?	11.2µM*	?
CC(=O)Cc1nsc(NC(=O)c2ccc(-c3cccc(C(F)(F)F)c3)o2)n1	-15.3%	-15.1%	0.5%	5.8µM*	-7.3%	?
CC1CN(C(=O)C2CCCC2)C(C)CN1C(=O)C1CCCC1 (stereo not given)	2.3%	-7.3%	-19.1%	10.3µM*	0.0%	i
CC(C)c1nn2c(=O)cc(COC(=O)c3cccc(NC(=O)c4ccccc4F)c3)nc2s1	·	·	-2.1%	·	3.9%	·
Cc1ccc2c(c1)N(C(=O)N1CCC(C(=O)NCCC3=CCCCC3)CC1)CC(C)O2 (stereo not given)	·	·	-5.0%	i	?	i
CCOC(=O)c1c(-c2ccc(C)o2)csc1NC(=S)NC(=O)c1ccccc1Br	?	?	-30.4%	16.4µM*	-27.4%	?
CN(C)CCN(C(=O)c1ccccc1Cl)c1nc2c(Cl)cccc2s1	-4.8%	0.0%	-3.8%	23.1µM*	-2.5%	i
C=CCn1c(CSc2ccccc2[N+](=O)[O-])n[nH]c1=S	5.8%	-1.4%	-5.7%	i	-11.0%	i
O=C(O)c1ccc(N/N=C/c2ccc(-c3ccccc3Cl)o2)cc1	?	23.1µM*	19.3%	i	-2.5%	i
CC(C)Cn1c(=O)c2sccc2n2c(CCCC(=O)NCCc3ccc(Cl)cc3)nnc12	·	·	-46.6%	·	?	·
